Assay results taken from PubChem BioAssay (NCATS).
Records with an inconclusive call do not appear. A call without a number means that no potency is given here. Activity calls are given as the source filed them. The call rests on the fitted dose curve; in most records, active means well fitted curve in the direction sought with a large enough effect; inconclusive means small, poorly fitted or top-dose-only effect, or another doubt; inactive means no such curve, though single readings can be large; an effect the other way counts as inactive or inconclusive.

Assay: MultiTox-Fluor Cytotoxicity Assay - LYMP1-001 - Live Cells (AID 947)
Settings: LYMP1-001 lymphoblastoid cells, live-cell protease fluorescence viability; series mostly up to 92.2 µM

Row | SMILES | Potency
1 | CCCCCCc1ccc(-c2ccc(C#N)cc2)cc1 | inactive
2 | Nc1cnn([C@@H]2O[C@H](CO)[C@@H](O)[C@H]2O)c(=O)n1 | inactive
3 | CCCCCCCCOc1ccc(C(=O)O)cc1 | inactive
4 | Oc1c(Cl)cc(Cl)c(Cl)c1Cl | inactive
5 | CC(C)OCC1CO1 (stereo not drawn) | inactive
6 | C/C(Cl)=C/CCl | inactive
7 | CCCCNCC | inactive
8 | O=c1[nH]ncc2ccccc12 | inactive
9 | c1ccc(COCc2ccccc2)cc1 | inactive
10 | O=[N+]([O-])c1cccc(I)c1 | inactive
11 | Nc1ccc2c(c1)C(=O)c1ccccc1C2=O | inactive
12 | c1ccc2c(c1)ccc1ccccc12 | inactive
13 | Nc1ccc(N=Nc2ccccc2)c(N)c1 | inactive
14 | Cc1ccc(C(=O)O)cc1[N+](=O)[O-] | inactive
15 | COc1ccc([N+](=O)[O-])cc1N | inactive
16 | OCC(CO)(CBr)CBr | inactive
17 | Nc1cc(C(=O)O)c(O)c(S(=O)(=O)O)c1 | inactive
18 | Oc1ccc2c(c1)OCO2 | inactive
19 | c1ccncc1 | inactive

Row | SMILES | Potency
20 | CC(=O)OC1CC(C)OC(C)O1 (stereo not drawn) | inactive
21 | O=C(OCc1ccccc1)c1ccccc1O | inactive
22 | C/C=C/C=C/C=O | inactive
23 | CCN(CC)c1ccc2c(C)cc(=O)oc2c1 | inactive
24 | c1ccc(SCCSc2ccccc2)cc1 | inactive
25 | O=C(O)/C=C/c1ccc(/C=C/C(=O)O)cc1 | inactive
26 | CCCCOC(=O)COc1ccc(Cl)cc1Cl | inactive
27 | CC(=O)OC(C(=O)c1ccccc1)c1ccccc1 (stereo not drawn) | inactive
28 | CCCCCCN | inactive
29 | CC(=O)Nc1cccc(C)c1 | inactive
30 | CCC(Cl)CC(Cl)C(Cl)C(Cl)C(Cl)C(C)Cl (stereo not drawn) | inactive
31 | COc1ccc(C)cc1N | inactive
32 | CCc1ccc(C(c2ccc(CC)cc2)C(Cl)Cl)cc1 | inactive
33 | C[C@@H]1CC2(OC(O)[C@]3(C)O[C@H]23)O[C@H]2C[C@@]3(C)[C@@H]4CC[C@H]5C(C)(C)C(O[C@@H]6OC[C@@H](O)[C@H](O)[C@H]6O)CC[C@@]56C[C@@]46CC[C@]3(C)[C@@H]12 (stereo partly drawn) | inactive
34 | O=[N+]([O-])c1ccccc1Nc1ccccc1 | inactive
35 | C=CC1CO1 (stereo not drawn) | inactive
36 | COc1cc(-c2ccc(N=C=O)c(OC)c2)ccc1N=C=O | inactive
37 | COc1ccc(C(=O)Nc2ccccc2)cc1[N+](=O)[O-] | inactive

Assay: Cell Viability - LYMP1-002 - Assay at 16 hr (AID 948)
Settings: LYMP1-002 lymphoblastoid cell viability; series mostly up to 92.2 µM
In short: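 ATP luminescence (CellTiter-Glo) was measured after 16 hr compound exposure at 37 C of 2500 lymphoblastoid LYMP1-002 cells per well. Concentration-response curves were fitted with the Hill equation to give AC50.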

Row | SMILES | Potency
38 | CCCCCCc1ccc(-c2ccc(C#N)cc2)cc1 | inactive
39 | Nc1cnn([C@@H]2O[C@H](CO)[C@@H](O)[C@H]2O)c(=O)n1 | inactive
40 | CCCCCCCCOc1ccc(C(=O)O)cc1 | inactive
41 | Oc1c(Cl)cc(Cl)c(Cl)c1Cl | inactive
42 | CC(C)OCC1CO1 (stereo not drawn) | inactive
43 | C/C(Cl)=C/CCl | inactive
44 | CCCCNCC | inactive
45 | O=c1[nH]ncc2ccccc12 | inactive
46 | c1ccc(COCc2ccccc2)cc1 | inactive
47 | O=[N+]([O-])c1cccc(I)c1 | inactive
48 | Nc1ccc2c(c1)C(=O)c1ccccc1C2=O | inactive
49 | c1ccc2c(c1)ccc1ccccc12 | inactive
50 | Nc1ccc(N=Nc2ccccc2)c(N)c1 | inactive
51 | Cc1ccc(C(=O)O)cc1[N+](=O)[O-] | inactive
52 | COc1ccc([N+](=O)[O-])cc1N | inactive
53 | OCC(CO)(CBr)CBr | inactive
54 | Nc1cc(C(=O)O)c(O)c(S(=O)(=O)O)c1 | inactive
55 | Oc1ccc2c(c1)OCO2 | inactive
56 | c1ccncc1 | inactive

Row | SMILES | Potency
57 | CC(=O)OC1CC(C)OC(C)O1 (stereo not drawn) | inactive
58 | O=C(OCc1ccccc1)c1ccccc1O | inactive
59 | C/C=C/C=C/C=O | inactive
60 | CCN(CC)c1ccc2c(C)cc(=O)oc2c1 | inactive
61 | c1c[nH]cn1 | inactive
62 | c1ccc(SCCSc2ccccc2)cc1 | inactive
63 | O=C(O)/C=C/c1ccc(/C=C/C(=O)O)cc1 | inactive
64 | CCCCOC(=O)COc1ccc(Cl)cc1Cl | inactive
65 | CC(=O)OC(C(=O)c1ccccc1)c1ccccc1 (stereo not drawn) | inactive
66 | CCCCCCN | inactive
67 | CC(=O)Nc1cccc(C)c1 | inactive
68 | CCC(Cl)CC(Cl)C(Cl)C(Cl)C(Cl)C(C)Cl (stereo not drawn) | inactive
69 | COc1ccc(C)cc1N | inactive
70 | CCc1ccc(C(c2ccc(CC)cc2)C(Cl)Cl)cc1 | inactive
71 | O=[N+]([O-])c1ccccc1Nc1ccccc1 | inactive
72 | C=CC1CO1 (stereo not drawn) | inactive
73 | COc1cc(-c2ccc(N=C=O)c(OC)c2)ccc1N=C=O | inactive
74 | CCOC(=O)C1OC1c1ccccc1 (stereo not drawn) | inactive
75 | COc1ccc(C(=O)Nc2ccccc2)cc1[N+](=O)[O-] | inactive

Assay: MultiTox-Fluor Cytotoxicity Assay - LYMP1-002 - Live Cells (AID 955);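 further: cells exposed to compound for 16 hours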
Settings: LYMP1-002 lymphoblastoid live-cell protease fluorescence viability; series mostly up to 46.1 µM
In short: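 LYMP1-002 lymphoblastoid cells; 2500 cells/well; 16 hr compound exposure, 37 C; MultiTox-Fluor reagent 60 min RT; live-cell fluorescence Ex/Em=405/510; qHTS concentration-response, Hill-equation AC50; tetraoctylammonium bromide positive control.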

Row | SMILES | outcome
76 | CCCCCCc1ccc(-c2ccc(C#N)cc2)cc1 | inactive
77 | Nc1cnn([C@@H]2O[C@H](CO)[C@@H](O)[C@H]2O)c(=O)n1 | inactive
78 | CCCCCCCCOc1ccc(C(=O)O)cc1 | inactive
79 | Oc1c(Cl)cc(Cl)c(Cl)c1Cl | inactive
80 | CC(C)OCC1CO1 (stereo not drawn) | inactive
81 | C/C(Cl)=C/CCl | inactive
82 | CCCCNCC | inactive
83 | O=c1[nH]ncc2ccccc12 | inactive
84 | c1ccc(COCc2ccccc2)cc1 | inactive
85 | O=[N+]([O-])c1cccc(I)c1 | inactive
86 | Nc1ccc2c(c1)C(=O)c1ccccc1C2=O | inactive
87 | c1ccc2c(c1)ccc1ccccc12 | inactive
88 | Nc1ccc(N=Nc2ccccc2)c(N)c1 | inactive
89 | Cc1ccc(C(=O)O)cc1[N+](=O)[O-] | inactive
90 | COc1ccc([N+](=O)[O-])cc1N | inactive
91 | OCC(CO)(CBr)CBr | inactive
92 | Nc1cc(C(=O)O)c(O)c(S(=O)(=O)O)c1 | inactive
93 | Oc1ccc2c(c1)OCO2 | inactive
94 | c1ccncc1 | inactive

Row | SMILES | outcome
95 | CC(=O)OC1CC(C)OC(C)O1 (stereo not drawn) | inactive
96 | O=C(OCc1ccccc1)c1ccccc1O | inactive
97 | C/C=C/C=C/C=O | inactive
98 | c1c[nH]cn1 | inactive
99 | c1ccc(SCCSc2ccccc2)cc1 | inactive
100 | O=C(O)/C=C/c1ccc(/C=C/C(=O)O)cc1 | inactive
101 | CCCCOC(=O)COc1ccc(Cl)cc1Cl | inactive
102 | CC(=O)OC(C(=O)c1ccccc1)c1ccccc1 (stereo not drawn) | inactive
103 | CCCCCCN | inactive
104 | CC(=O)Nc1cccc(C)c1 | inactive
105 | CCC(Cl)CC(Cl)C(Cl)C(Cl)C(Cl)C(C)Cl (stereo not drawn) | inactive
106 | COc1ccc(C)cc1N | inactive
107 | CCc1ccc(C(c2ccc(CC)cc2)C(Cl)Cl)cc1 | inactive
108 | C[C@@H]1CC2(OC(O)[C@]3(C)O[C@H]23)O[C@H]2C[C@@]3(C)[C@@H]4CC[C@H]5C(C)(C)C(O[C@@H]6OC[C@@H](O)[C@H](O)[C@H]6O)CC[C@@]56C[C@@]46CC[C@]3(C)[C@@H]12 (stereo partly drawn) | inactive
109 | O=[N+]([O-])c1ccccc1Nc1ccccc1 | inactive
110 | C=CC1CO1 (stereo not drawn) | inactive
111 | COc1cc(-c2ccc(N=C=O)c(OC)c2)ccc1N=C=O | inactive
112 | CCOC(=O)C1OC1c1ccccc1 (stereo not drawn) | inactive
113 | COc1ccc(C(=O)Nc2ccccc2)cc1[N+](=O)[O-] | inactive
